# Laboratory results published in PubChem BioAssay AID1347426 (Functional Genomics Laboratory (NCATS/FGL), 2020).
# Out of some 31,000 sequences screened, about 1,400 (4.5%) were called active. Many of the other results were omitted from the sample, so actives are more common in it than they were. Unmarked numbers belong to inactive results.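 Rule for the calls: active = median seed-adjusted z-score above 1 or below -1; inactive = the rest.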
# Test: Novel Modifiers of Survival Motor Neuron (SMN) Protein: Gene Identification via Genome-wide siRNA Screen;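 note: luminescence tracks full-length SMN protein made from the SMN2 reporter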
# Conditions: HEK293T SMN2-luciferase reporter, siRNA knockdown, 72 h; actives lie on both sides
# Method in brief: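 Steps: spot 1 pmol siRNA, add Lipofectamine RNAiMax in serum-free DMEM, seed HEK293T SMN2–luciferase reporter cells; incubate 72 h at 37 °C; add ONE-Glo; normalize luminescence to control siRNA, log10, MAD. Candidates: |MAD| > 1.0.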
row,Sequence,median seed-adjusted z-score
1,GCAUGGUCAUAGGCCUGAUTT against CYB561,0
2,GCAAGAUAGCUCAACCCAATT against ADAMTS12,-0.0721
3,GGAGUGCCCACAGUCAGAATT against SMUG1,-1.38 (active)
4,CCAUCGGCAUCACCUUCUATT against SLC35C2,-0.483
5,GACACUUGCUUAGAAGUAATT against LRP12,0.416
6,GUGUGGUCAUUCAACUUGATT against ZNF324B,0.176
7,GCUCAAAUGGAGAACUAAATT against GALNT8,-0.283
8,GGAUAAUACAGAAGCAGAATT against SAP30BP,-0.257
9,GGUGCUCUCGGUUGCACAATT against U2AF1,2.08 (active)
10,GUGCUAAAGAUCAUUGAUATT against TRIM32,0.109
11,GCUUCACCAGGGACGUGAATT against CD1D,-0.579
12,GGAGUAAACCUCACUGACATT against TMPRSS5,1.25 (active)
13,CGGCGGAGUUUAUAGAUAATT against BCKDHA,-0.299
14,CUCCAGAUAUAGACCUCAATT against TRIM22,0.363
15,UCCCUUACAUGUCACCAAATT against ZMIZ2,-0.27
16,GGAUGCGUUGAAUAAGUUUTT against MGAT4A,0.134
17,UCAAGGCCCUGUGCGCUAATT against PPP4C,1.15 (active)
18,AGUACGGACAGAUCUCUGATT against CIRBP,-0.701
19,GGUUCCUUAUUAUAGUCCATT against GPR63,-0.0154
20,GGAUCAAGCUCACAAGGGATT against WDR36,0.00836
21,GCGCAAUAAUGAACGGCAATT against GALNT14,0
22,CAUCUUGAAGUCUUAUUAATT against MYOCD,-0.121
23,GGAGCUUUGUCAAGAAGAUTT against FKBPL,-1.11 (active)

row,Sequence,median seed-adjusted z-score
1,CAAUAUGAAGGUCGAAUUATT against TPR,-1.03 (active)
2,GACUCCUACAUGUCCAUUATT against DNM3,0
3,GAAUCUACCUUGCUGCUCATT against G6PC,-0.628
4,GAGCGUACCAAGGAUCUAATT against HDLBP,-1.18 (active)
5,CCAUCUCUACCGACGAAGATT against ARHGEF1,-0.0658
6,CGGAAAGUACUUAAACGGATT against PIAS4,0.265
7,CAUUGAAACUGAUAAACCATT against ARCN1,-1.25 (active)
8,GAUCUACCGAAUACAAGAATT against GPR171,-0.449
9,GUCACAAGAUGGUCAAAAATT against CTNND2,-0.0491
10,CCUCAUGACUUCGCAAAUATT against COPB1,-0.839
11,CUACGAAUCUGUGAAUGAATT against ERH,-1.25 (active)
12,GCAUACAUCAUGACCGUCATT against DUSP22,0
13,CGGCCGAAGUAGUAAAAGATT against ADA,-0.242
14,CAAGGACAACUCAAACUUATT against PRKACA,-0.137
15,CCCACACUCUAGACUGAAATT against MEF2D,0.0021
16,CAUCACCGCUGGGUCCAAATT against FABP1,-0.302
17,ACACCUCUCCGGACACCAATT against IRF3,0.0117
18,GCAUGCAGCCUUGAAGAUATT against CRYZL1,0.0481
19,GCCUAAAUCCCAAAUCGAATT against CXCL11,-0.135
20,UGCAGCCUCUCCAAACUUATT against SP6,-0.176
21,CAUAGACUCUUACACCACATT against SC4MOL,-0.0194
22,CACUGAUUCUGAAGGCGAATT against RPS6KA1,0.194
23,GAGUGAGACUGGGACAAGATT against TAPBP,-0.786

row,Sequence,median seed-adjusted z-score
1,AACUUGUAUUCUUAGGUUUTT against SAR1A,0.0213
2,CAGUCUUCACUGACAACUATT against VIP,1.52 (active)
3,GCUGGUGACUGAGUUUUCATT against NOB1,-0.0844
4,CGAAUAUACCAGGACGAAATT against SATB1,0
5,UCAGUUUGCUGAGAACGAATT against TCEB1,1.08 (active)
6,CUCUAUGAAUAUUGUAUUATT against BUD31,0.0554
7,CCAUGCUCGUGGUGCACAATT against B3GNT7,-1.05 (active)
8,GCAGUGUACCCGUCAUUAUTT against SEMA4B,0.185
9,GCAGAUCGAUUUCUCAACATT against ABCA1,-1.27 (active)
10,CAACGAAAAUCUAAAUGCATT against HMMR,0.389
11,GUGUGAAGGUAGACCGUGATT against SPATA20,0
12,GCAUGUUAUCGAAGGGUUUTT against PHC2,0.177
13,GGAACUCGUGCAUCUCCAATT against CD93,-0.0879
14,GCAAGUGAAUAUGCGGAUATT against SNRPE,-2.77 (active)
15,CAGGAAGUCUGACCAAUAATT against LPL,0.389
16,CAAUAUUAGUUGCUGUAUATT against PPAP2A,0
17,CAAGGAGAGGCAUAACGUATT against DNASE1L3,0.0678
18,ACUUAAUGCCUGCCUAUUATT against CYP21A2,-0.26
19,GGCCUUACCAAUCAUCAUUTT against SLC28A2,-0.076
20,CCUACUAUGAUGUUAGUAATT against SCGN,-0.0164
21,GUGUGAUGAUAUUCGAAAATT against SGPP1,0.0859
22,CCACAUCUCAAGUCCACUUTT against PPP1R1A,-0.529
23,GAAUUGGCCGUUGGGCUUATT against COX8A,-0.0749
